The entries come from a sample that favours hits as a whole.
IDE exosite FP: displaces the probe from the exo-site of human IDE; P14735; purified IDE, FL-6b probe fluorescence polarization; hits give low values; z-score at 20 µM; 6.3% of 17,000 active; AID 1259349;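 active means z-score of -3 or lower, meaning strong loss of probe binding signal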;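 further: His-tagged human IDE residues 42-1019 made in E. coli with 30 nM FL-6b probe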
Target sequence (P14735 42-1019 limits assumed): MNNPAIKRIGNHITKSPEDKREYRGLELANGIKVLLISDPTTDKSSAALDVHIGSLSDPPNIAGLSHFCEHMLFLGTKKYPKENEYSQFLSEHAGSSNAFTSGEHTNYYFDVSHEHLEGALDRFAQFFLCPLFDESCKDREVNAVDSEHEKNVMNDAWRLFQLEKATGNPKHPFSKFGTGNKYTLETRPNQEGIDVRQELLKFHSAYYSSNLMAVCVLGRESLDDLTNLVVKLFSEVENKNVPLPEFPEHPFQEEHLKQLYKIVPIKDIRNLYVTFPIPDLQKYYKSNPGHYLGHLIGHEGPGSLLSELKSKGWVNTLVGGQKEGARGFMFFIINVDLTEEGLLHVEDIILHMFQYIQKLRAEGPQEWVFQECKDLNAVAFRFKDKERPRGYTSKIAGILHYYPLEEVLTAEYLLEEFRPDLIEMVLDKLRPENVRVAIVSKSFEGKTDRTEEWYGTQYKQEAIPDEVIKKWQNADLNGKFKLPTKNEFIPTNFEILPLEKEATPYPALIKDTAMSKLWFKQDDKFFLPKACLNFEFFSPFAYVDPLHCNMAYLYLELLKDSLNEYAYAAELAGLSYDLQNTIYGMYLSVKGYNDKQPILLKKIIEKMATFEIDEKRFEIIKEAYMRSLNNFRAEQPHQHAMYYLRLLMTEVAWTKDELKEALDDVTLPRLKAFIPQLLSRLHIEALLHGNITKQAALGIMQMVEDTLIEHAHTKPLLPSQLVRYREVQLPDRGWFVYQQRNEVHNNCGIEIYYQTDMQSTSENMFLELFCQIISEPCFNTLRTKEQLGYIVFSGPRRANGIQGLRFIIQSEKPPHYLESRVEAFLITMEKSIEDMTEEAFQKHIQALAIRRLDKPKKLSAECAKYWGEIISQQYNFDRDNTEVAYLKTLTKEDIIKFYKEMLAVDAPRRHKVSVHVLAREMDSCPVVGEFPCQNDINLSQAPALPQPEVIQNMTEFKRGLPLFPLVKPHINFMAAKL
A number is an active result; - = inactive.

SMILES	IDE exosite FP
Cc1ccccc1-c1ccc([C@H]2[C@@H](CO)N3CCCCN(C(=O)NC4CCCC4)C[C@H]23)cc1	-17.3
COc1ccc2c3c(n(C)c2c1)[C@@H](CO)N(C(=O)c1ccccc1)CC31CCN(C(=O)c2ccccc2)CC1	-
Cc1ccccc1-c1ccc([C@H]2[C@H](CO)N3CCCCN(S(=O)(=O)Cc4ccccc4)C[C@@H]23)cc1	-
CCS(=O)(=O)Nc1ccc2c(c1)C(=O)N(C)[C@H]1CC[C@H](CC(=O)N[C@H]3CCN(Cc4ccccc4)C3)O[C@@H]1CO2	-
Cc1cccc(-c2ccc([C@@H]3[C@@H](CO)N4C(=O)CN(C(=O)c5ccccc5)C[C@@H]34)cc2)c1	-5.24
CCCNC(=O)Nc1ccc2c(c1)OC[C@H](C)N(Cc1cncnc1)C[C@H](C)[C@H](OC)CN(C)C2=O	-
C/C=C/c1ccc([C@@H]2[C@H](CO)N[C@H]2CN(CC(C)C)C(=O)c2ccccn2)cc1	-
COCC(=O)N1CC(=O)N2[C@H](C1)[C@H](c1ccc(-c3ccccc3)cc1)[C@@H]2CO	-
COc1cccc(NC(=O)Nc2ccc3c(c2)C(=O)N(C)C[C@@H](OC)[C@H](C)CN[C@@H](C)CO3)c1	-
CO[C@H]1CN(C)C(=O)c2cc(NC(=O)c3cnccn3)ccc2OC[C@H](C)NC[C@@H]1C	-
CC(C)NC(=O)N1CCCCN2[C@@H](CO)[C@H](c3ccc(C#Cc4ccccc4)cc3)[C@@H]2C1	-11
COc1ccc(C(=O)Nc2ccc3c(c2)C(=O)N(C)[C@H]2CC[C@H](CC(=O)NCC4CC4)O[C@@H]2CO3)cc1	-
CCS(=O)(=O)N1CC2(CN(Cc3cccc(Cl)c3)[C@H](CO)c3c2c2ccc(OC)cc2n3C)C1	-
COc1ccc(CN(C)C[C@H]2OCCCC[C@@H](C)Oc3ccc(NC(=O)C4CCCCC4)cc3C(=O)N([C@@H](C)CO)C[C@@H]2C)cc1	-
COCC(=O)Nc1ccc2c(c1)C(=O)N(C)[C@@H]1CC[C@H](CC(=O)NCCCN(C)C)O[C@@H]1CO2	-
CO[C@H]1CN(C)C(=O)c2ccc(NC(=O)c3cccc(F)c3)cc2OC[C@@H](C)NC[C@@H]1C	-
COc1cccc(C#Cc2ccc([C@@H]3[C@@H](CO)N4C(=O)CN(C(=O)Cc5cccnc5)C[C@@H]34)cc2)c1	-
CN(C)CC(=O)N1[C@H](C#N)[C@H](c2ccc(-c3ccccc3F)cc2)[C@H]1CO	-
N#C[C@@H]1[C@H](c2ccc(C#Cc3ccc(F)cc3)cc2)[C@@H](CO)N1C(=O)C1CC1	-
COc1ccc(C#Cc2ccc([C@H]3[C@H](CO)N4C(=O)CN(C(=O)C5CCOCC5)C[C@@H]34)cc2)cc1	-
N#C[C@H]1[C@H](c2ccc(-c3cccc(F)c3)cc2)[C@H](CO)N1C(=O)c1cccnc1	-6
O=C(Nc1cccc(F)c1)N1CCCCN2[C@H](CO)[C@H](c3ccc(C#Cc4ccccc4)cc3)[C@H]2C1	-
Cc1cccc(-c2ccc([C@H]3[C@@H](CO)N4C(=O)CN(C(=O)c5cnccn5)C[C@H]34)cc2)c1	-12
O=C(Nc1ccc2c(c1)[C@H]1C[C@H](CC(=O)N3CCc4ccccc4C3)O[C@H](CO)[C@H]1O2)c1ccc2c(c1)OCO2	-
O=C(c1cnccn1)N1CC(=O)N2[C@@H](CO)[C@H](c3ccc(-c4cccc(F)c4)cc3)[C@@H]2C1	-
SMILES	IDE exosite FP
Cc1ccccc1S(=O)(=O)N1CC(=O)N2[C@H](C1)[C@H](c1ccc(C#CC3CC3)cc1)[C@@H]2CO	-
O=C(c1cccnc1)N1CC(=O)N2[C@H](CO)[C@H](c3ccc(-c4ccc(F)cc4)cc3)[C@H]2C1	-
N#C[C@@H]1[C@@H](c2ccccc2)[C@H](CO)N1C(=O)c1cccnc1	-
CO[C@H]1CN(C)C(=O)c2cc(NS(=O)(=O)c3ccc(Cl)cc3)ccc2OC[C@H](C)N(C(=O)NC(C)C)C[C@@H]1C	-
CCC(=O)N1CC(=O)N2[C@H](CO)[C@@H](c3ccc(-c4ccccc4C)cc3)[C@H]2C1	-4
Cc1cccc(-c2ccc([C@H]3[C@@H](CO)N4C(=O)CN(C(=O)c5cccnc5)C[C@@H]34)cc2)c1	-8.59
O=C(Cc1ccncc1)N1CC(=O)N2[C@@H](CO)[C@H](c3ccc(Br)cc3)[C@@H]2C1	-
O=C(Nc1ccc(F)cc1)N1C[C@@H]2N[C@H](C1)C2c1ccc(/C=C/c2ccccc2)cc1 (stereo partly drawn)	-
O=C(NC1CCCC1)N1CCCCN2[C@@H](CO)[C@@H](c3ccc(-c4ccccc4)cc3)[C@@H]2C1	-7
Cc1ccc(-c2ccc([C@@H]3[C@@H](CO)N4C(=O)CN(C(=O)c5ccc(F)cc5)C[C@H]34)cc2)cc1	-
CN1C(=O)c2cc(NC(=O)CC(F)(F)F)ccc2OC[C@H]2O[C@@H](CC(=O)NC3CCC3)CC[C@@H]21	-
N#C[C@H]1[C@H](c2ccc(-c3cccc(F)c3)cc2)[C@@H](CO)N1C(=O)c1cccnc1	-
CCCC(=O)N1CC2(CCN(S(C)(=O)=O)CC2)c2c([nH]c3cc(OC)ccc23)[C@@H]1CO	-

Assay outcomes: PubChem BioAssay, Broad Institute
